We go through four molecules from PubChem BioAssay (NCATS).

Records with an inconclusive call do not appear. A number with no mark means an inactive call. The source made the active and inactive calls. Calls come from the whole dose curve; as a rule, active = well fitted inhibition curve with a large enough effect; inconclusive = small, poorly fitted or top-dose-only effect; inactive = no such curve, though single readings can be large or run the other way.
% is set by controls: 0 for no effect and ±100 for the full control effect.

The assay in a line: Primary qHTS for inhibitors of nuclear receptor binding SET domain protein 2 (NSD2) in an RCH-ACV wild type WT cells (2C) (AID 1645877). Note: nearly all actives have a fitted effect of over 70% in size. The conditions noted are these: RCH-ACV (leukaemia line) NSD2 WT (2C) viability, CellTiter-Glo, 72 h; series mostly up to 44.9 µM; activity change, negative = cell killing: at the top concentration.
For `O=C(O)CCc1cc2ccoc2cc1O[C@@H]1O[C@H](CO[C@@H]2OC[C@](O)(CO)[C@H]2O)[C@@H](O)[C@H](O)[C@H]1O`, the “outcome” value was “inactive [at 17.3 µM]”.
Turning to `C=C1[C@H]2[C@H](O[C@@H]3O[C@H](COC(=O)/C=C/c4cc(OC)c(O)c(OC)c4)[C@@H](O)[C@H](O)[C@H]3O)OC=C(C(=O)O)[C@H]2C[C@@H]1O`, the “activity change, negative = cell killing” value was 3.81% [at 17.3 µM].
On the same count and under the same terms, for `C=C1C(O[C@@H]2O[C@H](CO)[C@@H](O)[C@H](O)[C@@H]2O)CC2C(C)(C)C(O)CCC2(C)C1CC/C(C)=C\CO` (some centres undefined) the value was -14.6% [at 17.3 µM].
The same measure, in the same setting: for `COC(=O)C12C(=O)C(C)=C(O)C1(C)C(C)=CC1C34CCC(OC3=O)C(C)(C)C4CCC12C` (centres undefined) the value was 0.607% [at 17.3 µM].
